Measured values reported in PubChem BioAssay (Tox21).
Inconclusive results are not listed. A call without a number means that no potency is given here. Calls of active or inactive are those of the source. Unless noted, calls come from the whole dose curve; as a rule, active = well fitted curve in the direction sought with a large enough effect in the repeat runs; inconclusive = weak or mixed curves; inactive = no such curve, though single readings can be large; an effect the other way counts as inactive or inconclusive.

Legend:
[1] = molecular target: Aryl hydrocarbon receptor (Homo sapiens) (UniProt P35869); experiment: qHTS assay to identify small molecule that activate the aryl hydrocarbon receptor (AhR) signaling pathway (AID 743085); note: nearly all actives have a fitted effect of over 15% in size; note: potency is the fitted concentration of half-maximal effect;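 for activation: HG2L7.5c1 human HepG2 liver cells with stably integrated DRE-driven firefly reporter; series mostly up to about 70 µM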
Sequence of Aryl hydrocarbon receptor (Homo sapiens) (P35869 whole entry, looked up): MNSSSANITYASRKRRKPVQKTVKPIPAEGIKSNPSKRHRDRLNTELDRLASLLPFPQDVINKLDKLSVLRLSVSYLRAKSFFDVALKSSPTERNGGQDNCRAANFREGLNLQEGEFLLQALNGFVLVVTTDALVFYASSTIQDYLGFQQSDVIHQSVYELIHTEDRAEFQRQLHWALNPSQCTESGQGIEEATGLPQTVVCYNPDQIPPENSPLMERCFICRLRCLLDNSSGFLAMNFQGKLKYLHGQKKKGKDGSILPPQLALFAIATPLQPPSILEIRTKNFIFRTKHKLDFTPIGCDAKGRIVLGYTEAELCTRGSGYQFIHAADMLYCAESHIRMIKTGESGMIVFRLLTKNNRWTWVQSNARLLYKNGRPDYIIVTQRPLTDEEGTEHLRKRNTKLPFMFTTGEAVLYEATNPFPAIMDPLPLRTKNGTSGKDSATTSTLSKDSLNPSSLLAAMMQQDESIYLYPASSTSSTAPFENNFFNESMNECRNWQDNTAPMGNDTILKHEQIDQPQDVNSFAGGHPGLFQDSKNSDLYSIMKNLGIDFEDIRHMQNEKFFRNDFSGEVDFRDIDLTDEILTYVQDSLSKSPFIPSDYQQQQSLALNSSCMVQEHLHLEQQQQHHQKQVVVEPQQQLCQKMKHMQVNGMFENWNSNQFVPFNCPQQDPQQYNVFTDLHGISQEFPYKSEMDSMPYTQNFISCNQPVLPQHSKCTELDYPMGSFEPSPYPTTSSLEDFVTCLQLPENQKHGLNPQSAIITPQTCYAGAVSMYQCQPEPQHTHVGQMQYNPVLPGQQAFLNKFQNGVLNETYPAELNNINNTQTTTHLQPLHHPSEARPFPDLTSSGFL
Outline: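 Compounds were tested in HepG2 hepatocellular carcinoma cells harbouring a stably integrated luciferase gene under control of 20 DREs. Increased reporter signal after 24 h treatment at 37C was taken as AhR activation.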

[2] = qHTS assay to identify small molecule that activate the aryl hydrocarbon receptor (AhR) signaling pathway - cell viability counter screen (AID 743086); note: nearly all actives have a fitted effect of over 45% in size; note: potency is the fitted concentration of half-maximal effect
Outline: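 HepG2-AhR-luc (HG2L7.5c1) cells, 4000/well, treated 24 h at 37 C with compound; viability measured as CellTiter-Fluor fluorescence after 30 min in the same wells as the luciferase read.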

[3] = molecular target: Peroxisome proliferator-activated receptor gamma (Homo sapiens) (UniProt P37231); experiment: qHTS assay to identify small molecule agonists of the peroxisome proliferator-activated receptor gamma (PPARg) signaling pathway (AID 743094; active = well fitted activation curve with a large enough effect in the signal ratio in the repeat runs, not every such curve was filed as active; the % refers to the signal ratio)
Sequence of Peroxisome proliferator-activated receptor gamma (Homo sapiens) (P37231 whole entry, looked up): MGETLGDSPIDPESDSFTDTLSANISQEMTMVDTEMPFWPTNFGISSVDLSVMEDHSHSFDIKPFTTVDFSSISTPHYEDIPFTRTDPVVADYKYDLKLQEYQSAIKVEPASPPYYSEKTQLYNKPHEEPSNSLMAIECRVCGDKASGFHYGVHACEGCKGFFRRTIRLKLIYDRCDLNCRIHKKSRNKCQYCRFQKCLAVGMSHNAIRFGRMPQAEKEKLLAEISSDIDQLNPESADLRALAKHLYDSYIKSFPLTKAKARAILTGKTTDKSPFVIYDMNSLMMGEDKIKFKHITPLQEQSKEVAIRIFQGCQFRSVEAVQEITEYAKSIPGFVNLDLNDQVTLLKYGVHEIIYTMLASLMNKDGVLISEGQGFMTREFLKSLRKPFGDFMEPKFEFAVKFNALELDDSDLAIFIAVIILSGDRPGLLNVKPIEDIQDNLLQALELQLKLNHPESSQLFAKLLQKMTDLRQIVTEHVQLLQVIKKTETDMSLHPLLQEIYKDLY
Outline: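 Fluorescence-based beta-lactamase readout in HEK293H PPARg UAS-bla cells after 17 h compound exposure (37C) and 1 h B/G FRET substrate incubation at room temperature.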

[4] = qHTS assay to identify small molecule antagonists of the peroxisome proliferator-activated receptor gamma (PPARg) signaling pathway - cell viability counter screen (AID 743194); note: nearly all actives have a fitted effect of over 55% in size
Outline: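 Cytotoxicity counter screen in PPARg-bla HEK293H cells, same wells as reporter assay. Compounds plus 50 nM rosiglitazone (final) for 17 h at 37 C, then viability read by CellTiter-Glo luminescence.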

[5] = qHTS assay for small molecule agonists of the antioxidant response element (ARE) signaling pathway (AID 743202; active = well fitted activation curve with a large enough effect in the signal ratio in the repeat runs, not every such curve was filed as active; the % refers to the signal ratio; note: potency is the fitted concentration of half-maximal effect)
Outline: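 HepG2 ARE-bla cells; 16 h treatment at 37 C; FRET-based beta-lactamase fluorescence read after 2 h substrate incubation at room temperature.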

[6] = qHTS assay for small molecule agonists of the antioxidant response element (ARE) signaling pathway - cell viability counter screen (AID 743203; calls by dose curve; note: nearly all actives have a fitted effect of over 55% in size; note: potency is the fitted concentration of half-maximal effect)
Outline: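 Parallel cytotoxicity read-out for the ARE-bla screen: HepG2 reporter cells, 16 hrs with compounds, then CellTiter-Glo luminescence.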

[7] = qHTS assay for small molecule activators of the heat shock response signaling pathway - cell viability counter screen (AID 743209); note: nearly all actives have a fitted effect of over 50% in size
Outline: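 To flag cytotoxic compounds, HSE-bla HeLa cells plated at 1500 cells/well were dosed for 5 h at 37 C, followed by the reporter FRET read and then CellTiter-Glo, with luminescence recorded 30 min after reagent addition.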

[8] = qHTS assay for small molecule activators of the heat shock response signaling pathway (AID 743210; active = well fitted activation curve with a large enough effect in the signal ratio in the repeat runs, with a control signal flat, not every such curve was filed as active; the % refers to the signal ratio;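 note: HeLa cells with beta-lactamase reporter driven by heat shock elements; series mostly up to about 63 µM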)
Outline: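 Following overnight attachment, HSE-bla HeLa cells received test compounds for 5 h at 37 C; beta-lactamase activity was then detected via FRET substrate fluorescence.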

[9] = qHTS assay to identify small molecule agonists of the peroxisome proliferator-activated receptor delta (PPARd) signaling pathway - cell viability counter screen (AID 743211); note: nearly all actives have a fitted effect of over 55% in size
Outline: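 Counter screen for cytotoxicity run in parallel with the PPARd reporter screen. Beta-lactamase reporter HEK293H cells exposed to compounds 17 h; ATP-based CellTiter-Glo luminescence quantified viability.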

[10] = molecular target: Peroxisome proliferator-activated receptor delta (Homo sapiens) (UniProt Q03181); experiment: qHTS assay to identify small molecule agonists of the peroxisome proliferator-activated receptor delta (PPARd) signaling pathway (AID 743212; calls by dose curve)
Sequence of Peroxisome proliferator-activated receptor delta (Homo sapiens) (Q03181 whole entry, looked up): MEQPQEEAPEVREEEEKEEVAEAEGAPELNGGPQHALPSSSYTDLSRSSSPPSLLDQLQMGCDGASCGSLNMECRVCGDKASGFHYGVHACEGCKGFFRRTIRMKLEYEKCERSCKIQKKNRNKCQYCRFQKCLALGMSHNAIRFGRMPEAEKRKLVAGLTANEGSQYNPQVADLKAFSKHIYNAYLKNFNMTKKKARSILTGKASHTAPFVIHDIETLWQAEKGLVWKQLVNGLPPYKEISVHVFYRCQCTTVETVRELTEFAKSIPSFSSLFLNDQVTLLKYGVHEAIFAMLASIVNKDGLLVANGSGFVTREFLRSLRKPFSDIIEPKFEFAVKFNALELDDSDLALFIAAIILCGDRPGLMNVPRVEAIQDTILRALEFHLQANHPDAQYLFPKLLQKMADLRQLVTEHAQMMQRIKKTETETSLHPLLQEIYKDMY
Outline: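 Tox21 library screened in GeneBLAzer PPARd UAS-bla HEK293H cells. After compound treatment at 37 C, a FRET-based beta-lactamase substrate was applied for 2 h and fluorescence recorded.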

[11] = qHTS assay to identify small molecule antagonists of the peroxisome proliferator-activated receptor delta (PPARd) signaling pathway - cell viability counter screen (AID 743213); note: nearly all actives have a fitted effect of over 50% in size
Outline: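 In this counter screen, HEK293H cells carrying a UAS-beta-lactamase reporter are co-treated with test compounds and 300 nM L165041 (final) for 17 h at 37 C; cell viability is quantified by CellTiter-Glo luminescence.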

[12] = qHTS assay to identify small molecule antagonists of the farnesoid-X-receptor (FXR) signaling pathway - cell viability counter screen (AID 743221; active = well fitted cell-killing curve with a large enough effect in the repeat runs, not every such curve was filed as active; note: nearly all actives have a fitted effect of over 50% in size)
Outline: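 Multiplexed counter screen: viability of FXR-bla HEK 293T cells under agonist stimulation by chenodeoxycholic acid (50 uM, final) and test compound for 16 h at 37 C, measured by CellTiter-Glo luminescence in the reporter wells.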

[13] = molecular target: Vitamin D3 receptor (Homo sapiens) (UniProt P11473); experiment: qHTS assay to identify small molecule agonists of the vitamin D receptor (VDR) signaling pathway (AID 743222; calls by dose curve)
Sequence of Vitamin D3 receptor (Homo sapiens) (P11473 whole entry, looked up): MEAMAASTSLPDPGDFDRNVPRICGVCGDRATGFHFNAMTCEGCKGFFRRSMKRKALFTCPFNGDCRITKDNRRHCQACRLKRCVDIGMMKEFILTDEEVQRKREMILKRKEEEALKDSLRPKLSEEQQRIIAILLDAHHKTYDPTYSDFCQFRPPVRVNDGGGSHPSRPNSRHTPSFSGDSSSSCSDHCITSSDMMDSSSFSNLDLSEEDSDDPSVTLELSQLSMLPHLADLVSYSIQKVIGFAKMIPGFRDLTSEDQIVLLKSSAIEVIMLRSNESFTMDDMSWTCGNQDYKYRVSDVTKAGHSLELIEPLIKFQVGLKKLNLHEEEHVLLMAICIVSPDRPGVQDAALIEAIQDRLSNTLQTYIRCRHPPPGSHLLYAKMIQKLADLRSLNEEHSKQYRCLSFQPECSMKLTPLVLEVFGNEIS
Outline: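 Using LiveBLAzer B/G FRET detection, agonism was scored in VDR-bla cells exposed overnight (16 h, 37C) to DMSO-dissolved compounds; substrate incubation was 2 h at room temperature.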

[14] = qHTS assay to identify small molecule agonists of the vitamin D receptor (VDR) signaling pathway - cell viability counter screen (AID 743224); note: series mostly up to about 63 µM; nearly all actives have a fitted effect of over 50% in size
Outline: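 Counter screen for cytotoxicity: VDR-bla cells at 2,000 cells/well, 16 h compound exposure, then CellTiter-Glo luminescence after the beta-lactamase measurement.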

[15] = molecular target: Peroxisome proliferator-activated receptor gamma (Homo sapiens) (UniProt P37231); experiment: qHTS assay to identify small molecule antagonists of the peroxisome proliferator-activated receptor gamma (PPARg) signaling pathway (AID 743191; calls by dose curve; note: series mostly up to about 63 µM; nearly all actives have a fitted effect of over 30% in size)
Outline: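 GeneBLAzer PPARg UAS-bla HEK293H cells, 5 h post-plating, exposed to compounds 17 h at 37C. LiveBLAzer B/G FRET substrate added for 1 h at room temperature; beta-lactamase reporter read by fluorescence intensity.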

[16] = molecular target: Peroxisome proliferator-activated receptor delta (Homo sapiens) (UniProt Q03181); experiment: qHTS assay to identify small molecule antagonists of the peroxisome proliferator-activated receptor delta (PPARd) signaling pathway (AID 743215; active = well fitted inhibition curve with a large enough effect in the signal ratio in the repeat runs, not every such curve was filed as active; the % refers to the signal ratio;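 note: cells stimulated with agonist L165041 at 300 nM final during compound exposure; series mostly up to about 62 µM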)
Outline: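 Screen format: qHTS, antagonist mode. HEK293H PPARd-bla cells received compound and 300 nM L165041 (final), 17 h, 37 C. Beta-lactamase detected via FRET substrate fluorescence, 2 h, room temperature.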

[17] = molecular target: Bile acid receptor (Homo sapiens) (UniProt Q96RI1); experiment: qHTS assay to identify small molecule antagonists of the farnesoid-X-receptor (FXR) signaling pathway (AID 743217; active = well fitted inhibition curve with a large enough effect in the signal ratio in the repeat runs, not every such curve was filed as active; the % refers to the signal ratio)
Sequence of Bile acid receptor (Homo sapiens) (Q96RI1 whole entry, looked up): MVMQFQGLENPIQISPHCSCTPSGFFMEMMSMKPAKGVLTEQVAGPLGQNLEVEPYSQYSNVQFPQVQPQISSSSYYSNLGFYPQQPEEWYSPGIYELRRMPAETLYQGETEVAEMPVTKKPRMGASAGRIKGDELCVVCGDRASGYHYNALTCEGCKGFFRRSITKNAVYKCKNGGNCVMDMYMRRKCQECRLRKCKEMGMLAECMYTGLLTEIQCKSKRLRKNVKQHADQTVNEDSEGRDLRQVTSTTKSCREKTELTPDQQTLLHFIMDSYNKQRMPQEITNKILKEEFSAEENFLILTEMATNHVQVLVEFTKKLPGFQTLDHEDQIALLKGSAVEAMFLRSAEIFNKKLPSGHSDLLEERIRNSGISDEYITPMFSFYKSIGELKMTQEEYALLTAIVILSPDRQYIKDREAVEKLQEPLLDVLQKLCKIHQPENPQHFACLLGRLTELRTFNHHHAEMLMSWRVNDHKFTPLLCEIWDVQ
Outline: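 Quantitative HTS, beta-lactamase reporter format: FXR-UAS-bla HEK 293T cells co-treated 16 h at 37 °C with compounds and 50 uM final chenodeoxycholic acid, then read by B/G FRET fluorescence.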

[18] = qHTS assay to identify small molecule agonists of the farnesoid-X-receptor (FXR) signaling pathway - cell viability counter screen (AID 743218); note: nearly all actives have a fitted effect of over 45% in size
Outline: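 Same-well cytotoxicity check on FXR-UAS-bla HEK 293T cells: 5 h attachment, 16 h compound at 37 C, CellTiter-Glo luminescence read at room temperature after 30 min.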

[19] = molecular target: Bile acid receptor (Homo sapiens) (UniProt Q96RI1); experiment: qHTS assay to identify small molecule agonists of the farnesoid-X-receptor (FXR) signaling pathway (AID 743220; active = well fitted activation curve with a large enough effect in the signal ratio in the repeat runs, not every such curve was filed as active; the % refers to the signal ratio)
Outline: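 FXR-UAS-bla HEK 293T cells carrying a UAS-driven beta-lactamase reporter were plated for 5 h at 37C/5% CO2, then exposed to DMSO-dissolved Tox21 10K compounds for 16 h at 37C. A LiveBLAzer B/G FRET substrate was loaded for 2 h at room temperature before fluorescence reading.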

[20] = molecular target: Vitamin D3 receptor (Homo sapiens) (UniProt P11473); experiment: qHTS assay to identify small molecule antagonists of the vitamin D receptor (VDR) signaling pathway (AID 743223; active = well fitted inhibition curve with a large enough effect in the signal ratio in the repeat runs, not every such curve was filed as active; the % refers to the signal ratio)
Outline: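 Cells carrying a VDR-driven beta-lactamase reporter (VDR-bla) were co-treated with compound and 3 nM final 1alpha,25-dihydroxyvitamin D3 for 16 h at 37C; reporter activity was measured as FRET substrate fluorescence after 2 h at room temperature.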

SMILES	Potency [1]	Potency [2]	Potency [3]	Potency [4]	Potency [5]	Potency [6]	Potency [7]	Potency [8]	Potency [9]	Potency [10]	Potency [11]	Potency [12]	outcome [13]	Potency [14]	Potency [15]	Potency [16]	Potency [17]	Potency [18]	Potency [19]	outcome [20]
CC1=CC(O)CC(C)(C)C1 (configuration not stated)	inactive	inactive	inactive	inactive	inactive	inactive	inactive	inactive	inactive	inactive	inactive	inactive	inactive	inactive						
COC(=O)CC(=O)C(C)(C)C	inactive	inactive	inactive				inactive	inactive	inactive	inactive	inactive		inactive	inactive	inactive	inactive	inactive	inactive	inactive	
CCn1cc(C(=O)O)c(=O)c2cc(F)c(N3CCNCC3)nc21	inactive	inactive		inactive	inactive	inactive	inactive	inactive	inactive	inactive	inactive	inactive	inactive		inactive	inactive		inactive		
C=CCOC(=O)/C=C\C(=O)OCC=C	inactive	inactive	inactive	inactive	27.8 µM (active)				inactive	inactive	inactive	inactive	inactive	inactive		inactive		inactive	inactive	
O=C(Nc1ccccc1)Nc1ccccc1	30.8 µM (active)	inactive	inactive	inactive	inactive		inactive	inactive	inactive	inactive	inactive			inactive		inactive				
CC(C)C(OC(=O)c1ccccc1)C(C)(C)COC(=O)c1ccccc1 (configuration not stated)	inactive	inactive	inactive	inactive	inactive	inactive	inactive	inactive	inactive	inactive	inactive	inactive				inactive		inactive		inactive
O=C(N/N=C/c1ccc([N+](=O)[O-])o1)c1ccc(O)cc1	inactive	11.4 µM (active)	inactive			23.7 µM (active)	inactive	inactive	inactive		inactive	inactive						inactive		
CN(C(=O)C(Cl)Cl)c1ccc(OC(=O)c2ccco2)cc1	inactive	inactive	inactive	inactive		inactive	inactive	inactive	inactive	inactive	inactive	inactive	inactive	inactive		inactive	inactive	inactive		
Cc1ccc(S(=O)(=O)NC2CCCCC2)cc1	inactive	inactive	inactive	inactive	inactive	inactive	inactive	inactive	inactive	inactive	inactive	inactive		inactive		inactive		inactive	inactive	
COC(=O)[C@@H]1CC2=CC(=O)CC[C@]2(C)[C@@]23O[C@@H]2C[C@@]2(C)[C@@H](CC[C@@]24CCC(=O)O4)[C@H]13	inactive	inactive	inactive	inactive	inactive	inactive	inactive	inactive	inactive	inactive	inactive	inactive	inactive			inactive		inactive		inactive
CCC(C)(C)C1CCC(O)CC1 (configuration not stated)	inactive	inactive	inactive	inactive	inactive	inactive	inactive	inactive	inactive	inactive	inactive	inactive	inactive	inactive				inactive		
CCCCCCCCSCCO	inactive	inactive		inactive	inactive	inactive		inactive	inactive	inactive	inactive	inactive			inactive	inactive	inactive	inactive	inactive	
CCCCCCCCCOC(C)=O	inactive	inactive			inactive	inactive		inactive	inactive	inactive	inactive	inactive	inactive	inactive	inactive	inactive		inactive	inactive	
Cc1ccccc1N1C(=O)c2cc(S(N)(=O)=O)c(Cl)cc2NC1C (configuration not stated)	inactive	inactive		inactive	inactive	inactive		inactive	inactive	inactive	inactive	inactive	inactive	inactive				inactive		
COC(OC)(C(=O)c1ccccc1)c1ccccc1	inactive	inactive		inactive	inactive	inactive	inactive	inactive	inactive	inactive	inactive	inactive	inactive	inactive	inactive	inactive		inactive		inactive
CCOC(=O)c1ccccc1OC	inactive	inactive		inactive	inactive	inactive	inactive	inactive	inactive	inactive	inactive	inactive	inactive		inactive			inactive		inactive
Cc1cc(OI)c(C(C)C)cc1-c1cc(C(C)C)c(OI)cc1C	inactive	inactive		inactive	inactive	inactive	inactive		inactive		inactive	inactive					inactive	inactive		
CN(C)C(=O)Nc1ccc(Oc2ccc(Cl)cc2)cc1	inactive	inactive		inactive	19.3 µM (active)	inactive		inactive	inactive		inactive	inactive	inactive	inactive				inactive		inactive
CC(CCO)CCc1ccccc1 (configuration not stated)	inactive	inactive				inactive	inactive	inactive	inactive	inactive	inactive	inactive	inactive	inactive	inactive	inactive	inactive	inactive	inactive	inactive
CC1(C)O[C@@H]2C[C@H]3[C@@H]4CCC5=CC(=O)C=C[C@]5(C)[C@H]4[C@@H](O)C[C@]3(C)[C@]2(C(=O)CO)O1	inactive	inactive		inactive	inactive	inactive	inactive	inactive	inactive		inactive	inactive	inactive	inactive				inactive		inactive
Nc1ccc(S(=O)(=O)O)cc1	inactive	inactive			inactive	inactive	inactive	inactive	inactive		inactive	inactive	inactive	inactive	inactive			inactive		inactive
CC(=O)CC(c1ccc([N+](=O)[O-])cc1)c1c(O)c2ccccc2oc1=O (configuration not stated)	inactive	inactive		inactive	inactive	inactive		inactive	inactive	inactive	inactive	inactive	inactive	inactive	inactive	inactive		inactive		
CC#N	inactive	inactive		inactive	inactive	inactive	inactive	inactive	inactive	inactive	inactive	inactive		inactive		inactive		inactive	inactive	
OCCSc1ccccc1	inactive	inactive		inactive	inactive	inactive		inactive	inactive	inactive	inactive	inactive	inactive	inactive	inactive	inactive		inactive		inactive
Cc1ccc(S)cc1	inactive	inactive		inactive	inactive	inactive	inactive		inactive	inactive	inactive	inactive		inactive	inactive	inactive		inactive		
